# According to PubChem BioAssay (NCATS):
# Records with an inconclusive call do not appear. Entries that show only a call come without a potency. Values without a mark were called inactive. Activity calls are given as the source filed them. The call rests on the fitted dose curve; in most records, active means well fitted curve in the direction sought with a large enough effect; inconclusive means small, poorly fitted or top-dose-only effect, or another doubt; inactive means no such curve, though single readings can be large; an effect the other way counts as inactive or inconclusive.
# What was measured:
# HEK293 = experiment: Cytotoxic Profiling of Annotated Libraries Using Quantitative High-Throughput Screening (AID 1296008); conditions: Five cell lines viability, CellTiter-Glo ATP luminescence, 48-72 h; max response: stronger effect = lower value; further: nearly all actives have a fitted effect of over 60% in size; further: potency means the concentration at half of the fitted maximal effect
# Procedure, shortened: (§1)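 Cytotoxicity was measured as CellTiter-Glo ATP luminescence, read after 10 min at room temperature. Compound treatment of the cells lasted 48 or 72 hr at 37 degrees Celsius in a qHTS format.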
# HaCat [1] = experiment: as above; conditions: Five cell lines viability, CellTiter-Glo ATP luminescence, 48-72 h; max response: stronger effect = lower value
# Procedure, shortened: as §1
# NIH3T3 [2] = experiment: as above; conditions: Five cell lines viability, CellTiter-Glo ATP luminescence, 48-72 h; max response: stronger effect = lower value
# Procedure, shortened: as §1
# JEG-3 = experiment: Primary qHTS to identify gynecologic anti-cancer compounds using libraries of approved drugs and bioactive compounds (AID 1345084); conditions: Gynecologic cancer cell panel viability, ATPlite luminescence, 48 h; series mostly up to 57.5 µM; further: nearly all actives have a fitted effect of over 55% in size; further: potency means the concentration at half of the fitted maximal effect
# Procedure, shortened: (§2)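 Cells, 1,000 per well, were allowed to settle for 16 h at 37 C before compound addition. Five concentrations were tested for 48 h, and viability was read by ATPlite luminescence after 15 min at room temperature.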
# HACAT [3] = experiment: qHTS assay to identify novel small-molecules to repurpose for Merkel cell carcinoma treatment (AID 1296009); conditions: MCC and control cell lines, CellTiter-Glo viability, 72 h; at 44.8 µM (top of the series) unless noted; further: nearly all actives have a fitted effect of over 60% in size
# Procedure, shortened: (§3)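 Cell viability measured by CellTiter-Glo following 72 hr compound treatment at 37 degree celsius, with NPC and MIPE libraries tested in 8- and 11-point concentration series.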
# CASKI = experiment: Primary qHTS to identify gynecologic anti-cancer compounds using libraries of approved drugs and bioactive compounds (AID 1345084); conditions: Gynecologic cancer cell panel viability, ATPlite luminescence, 48 h; series mostly up to 57.5 µM; further: nearly all actives have a fitted effect of over 55% in size; further: potency means the concentration at half of the fitted maximal effect
# Procedure, shortened: as §2
# HeLa = experiment: as above; conditions: Gynecologic cancer cell panel viability, ATPlite luminescence, 48 h; series mostly up to 57.5 µM
# Procedure, shortened: as §2
# Hek293T = experiment: as above; conditions: Gynecologic cancer cell panel viability, ATPlite luminescence, 48 h, control line for the selectivity index; series mostly up to 57.5 µM
# Procedure, shortened: as §2
# C33A = experiment: as above; conditions: Gynecologic cancer cell panel viability, ATPlite luminescence, 48 h; series mostly up to 57.5 µM
# Procedure, shortened: as §2
# Es-2 = experiment: as above; conditions: Gynecologic cancer cell panel viability, ATPlite luminescence, 48 h; series mostly up to 57.5 µM
# Procedure, shortened: as §2
# OV90 = experiment: as above; conditions: Gynecologic cancer cell panel viability, ATPlite luminescence, 48 h; series mostly up to 57.5 µM
# Procedure, shortened: as §2
# PA-1 = experiment: as above; conditions: Gynecologic cancer cell panel viability, ATPlite luminescence, 48 h; series mostly up to 57.5 µM
# Procedure, shortened: as §2
# SKOV3 = experiment: as above; conditions: Gynecologic cancer cell panel viability, ATPlite luminescence, 48 h; series mostly up to 57.5 µM
# Procedure, shortened: as §2
# NIH3T3 [4] = experiment: qHTS assay to identify novel small-molecules to repurpose for Merkel cell carcinoma treatment (AID 1296009); conditions: MCC and control cell lines, CellTiter-Glo viability, 72 h; series mostly up to 44.8 µM; further: nearly all actives have a fitted effect of over 60% in size
# Procedure, shortened: as §3
# CAOV3 = experiment: Primary qHTS to identify gynecologic anti-cancer compounds using libraries of approved drugs and bioactive compounds (AID 1345084); conditions: Gynecologic cancer cell panel viability, ATPlite luminescence, 48 h; series mostly up to 57.5 µM; further: nearly all actives have a fitted effect of over 55% in size; further: potency means the concentration at half of the fitted maximal effect
# Procedure, shortened: as §2
smiles,measurement,setting,value
O=C(Nc1ccc(C(O)(C(F)(F)F)C(F)(F)F)cc1)c1ccc(C(F)(F)F)cc1,Potency,HEK293,10.3 µM (active)
same,Potency,HaCat [1],8.2 µM (active)
same,Potency,NIH3T3 [2],20.6 µM (active)
same,Potency,JEG-3,inactive
C/C(=N\N=C(N)N)c1cc(NC(=O)CCCCCCCCC(=O)Nc2cc(/C(C)=N/N=C(N)N)cc(/C(C)=N/N=C(N)N)c2)cc(/C(C)=N/N=C(N)N)c1,Potency,HEK293,7.31 µM (active)
same,outcome,HaCat [1],inactive
same,max response,NIH3T3 [2],0.565%
same,outcome,HACAT [3],inactive
same,Potency,CASKI,inactive
same,Potency,HeLa,inactive
same,Potency,Hek293T,inactive
same,Potency,JEG-3,inactive
CC(=O)O[C@H]1C[C@H](OC(C)=O)[C@]2(C)[C@H](CC[C@@]34O[C@@H]3C3=C(C)C(=O)O[C@@H]3C[C@H]42)C1(C)C,Potency,HEK293,5.63 µM (active)
same,outcome,HaCat [1],inactive
same,max response,NIH3T3 [2],-18%
same,outcome,HACAT [3],inactive [at 17.4 µM]
same,Potency,C33A,inactive
same,Potency,CASKI,inactive
same,Potency,Es-2,inactive
same,Potency,HeLa,inactive
same,Potency,Hek293T,inactive
same,Potency,JEG-3,inactive
same,Potency,OV90,inactive
same,Potency,PA-1,inactive
same,Potency,SKOV3,inactive
CC(=O)NC(C(=O)O[C@H]1CCC(C)(C)[C@@H]2CC=C3C(=O)OCC3(O)[C@@]12C)C(C)C (stereo partly drawn),max response,HEK293,-20.5%
same,max response,HaCat [1],3.16%
same,outcome,NIH3T3 [2],inactive
same,Potency,NIH3T3 [4],inactive
same,Potency,CAOV3,inactive
same,Potency,CASKI,inactive
same,Potency,Es-2,inactive
same,Potency,HeLa,inactive
same,Potency,Hek293T,inactive
same,Potency,JEG-3,inactive
C=C1C(=O)O[C@@H]2/C=C(\CO)CC/C=C(/C=O)C[C@@H](O)[C@@H]12,Potency,HEK293,8.2 µM (active)
same,Potency,HaCat [1],18.4 µM (active)
same,Potency,NIH3T3 [2],16.4 µM (active)
same,Potency,CASKI,inactive
same,Potency,Es-2,31.6 µM (active)
same,Potency,HeLa,inactive
same,Potency,Hek293T,28.2 µM (active)
same,Potency,JEG-3,inactive
COc1ccc(CN2CCN(C(=O)CCNC(=O)c3ccc(C(C)(C)C)cc3)CC2)cc1,Potency,HEK293,7.31 µM (active)
same,max response,HaCat [1],3.77%
same,max response,NIH3T3 [2],3.24%
same,Potency,CAOV3,inactive
same,Potency,CASKI,inactive
same,Potency,Es-2,inactive
same,Potency,HeLa,inactive
same,Potency,JEG-3,inactive
same,Potency,OV90,inactive
same,Potency,SKOV3,inactive
COc1cc([C@H]2O[C@H](c3cc(OC)c4c(c3)OCO4)[C@H](C)[C@H]2C)cc(OC)c1OC,Potency,HEK293,0.893 µM (active)
same,outcome,HaCat [1],inactive
same,outcome,HACAT [3],inactive [at 17.4 µM]
same,Potency,CAOV3,inactive
same,Potency,CASKI,inactive
same,Potency,HeLa,inactive
same,Potency,JEG-3,inactive
same,Potency,OV90,8.91 µM (active)
COc1cccc(-c2cn(-c3ccc(CCN4CCC(O)CC4)cc3)c3ncnc(N)c23)c1,Potency,HEK293,8.2 µM (active)
same,Potency,HaCat [1],5.17 µM (active)
same,Potency,NIH3T3 [2],1.3 µM (active)
same,Potency,CAOV3,14.1 µM (active)
same,Potency,OV90,28.2 µM (active)
same,Potency,PA-1,12.6 µM (active)
same,Potency,SKOV3,8.91 µM (active)
O=C(Nc1ccc(-c2ccnc(Nc3ccc(N4CCOCC4)cc3)n2)cc1)C1CCCN1 (stereo not drawn),Potency,HEK293,6.51 µM (active)
same,outcome,HaCat [1],inactive
same,outcome,HACAT [3],inactive
same,Potency,C33A,inactive
same,Potency,CAOV3,inactive
same,Potency,CASKI,inactive
same,Potency,Es-2,inactive
same,Potency,HeLa,inactive
same,Potency,Hek293T,inactive
same,Potency,JEG-3,inactive
same,Potency,OV90,inactive
same,Potency,SKOV3,inactive
Cc1cc(-c2cnc(N)c3c(-c4ccc5scnc5c4)csc23)n(C)n1,Potency,HEK293,8.2 µM (active)
same,max response,HaCat [1],-13.1%
same,Potency,NIH3T3 [2],11.6 µM (active)
same,Potency,CAOV3,inactive
same,Potency,CASKI,inactive
same,Potency,Es-2,inactive
same,Potency,HeLa,inactive
same,Potency,Hek293T,inactive
same,Potency,JEG-3,inactive
same,Potency,PA-1,inactive
Nc1nc(Cl)nc2c1ncn2C1OC(CO)C(O)C1F (stereo not drawn),Potency,HEK293,2.06 µM (active)
same,Potency,HaCat [1],1.46 µM (active)
same,Potency,NIH3T3 [2],1.03 µM (active)
same,Potency,C33A,inactive
same,Potency,CAOV3,0.631 µM (active)
same,Potency,CASKI,3.98 µM (active)
same,Potency,HeLa,inactive
same,Potency,OV90,inactive
same,Potency,PA-1,3.55 µM (active)
Cc1nc(NC(=O)N2CCCC2C(N)=O)sc1-c1ccnc(C(C)(C)C(F)(F)F)c1 (stereo not drawn),Potency,HEK293,10.3 µM (active)
same,Potency,HaCat [1],2.31 µM (active)
same,Potency,NIH3T3 [2],9.2 µM (active)
same,Potency,C33A,inactive
same,Potency,CASKI,3.55 µM (active)
same,Potency,Es-2,inactive
same,Potency,Hek293T,inactive
same,Potency,JEG-3,inactive
same,Potency,SKOV3,8.91 µM (active)
CCCc1cc2c(N3CCN(C4=NCC(C)(C)S4)CC3)ncnc2s1,Potency,HEK293,5.8 µM (active)
same,outcome,HaCat [1],inactive
same,outcome,HACAT [3],inactive
same,Potency,C33A,inactive
same,Potency,CAOV3,inactive
same,Potency,CASKI,inactive
same,Potency,Es-2,inactive
same,Potency,HeLa,inactive
same,Potency,JEG-3,inactive
same,Potency,PA-1,inactive
same,Potency,SKOV3,25.1 µM (active)
COc1ccc(CCc2nc3c(C)c(-c4c(C)noc4C)c(C)cc3n2CCN2CCOCC2)cc1,Potency,HEK293,23.1 µM (active)
same,max response,HaCat [1],-20.3%
same,max response,NIH3T3 [2],-12.8%
same,Potency,HeLa,inactive
same,Potency,OV90,inactive
CCc1ccccc1OC[C@@H](O)CN[C@H]1CCCc2ccccc21,Potency,HEK293,23.1 µM (active)
same,outcome,HaCat [1],inactive
same,max response,NIH3T3 [2],-24.4%
same,outcome,HACAT [3],inactive
same,Potency,C33A,inactive
same,Potency,CAOV3,inactive
same,Potency,CASKI,inactive
same,Potency,Es-2,inactive
same,Potency,HeLa,inactive
same,Potency,Hek293T,inactive
same,Potency,JEG-3,inactive
same,Potency,OV90,inactive
same,Potency,PA-1,inactive
same,Potency,SKOV3,inactive
